# Reference: PubChem BioAssay (NCI)
# Where “and” joins values, the source holds several entries; their conditions need not be identical. Equal entries are not always repeated. About 83,000 compounds went through this panel and 20% of them were active in at least one assay; those are over-represented in the sample as a whole.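 Method: cells in 96-well plates; compound added at one concentration; 48 h incubation; percent growth measured; values under 10 scored active.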 Values without a mark were called inactive. Calls of active or inactive are those of the source.
# Tested on: MDA-MB-468 breast
# Experiment: NCI-60 one-dose screen, 48 h (100 = growth as untreated, 0 = no growth, -100 = all killed)
# Settings: 10 µM unless noted
row,Structure (SMILES),growth
1,CCC1=C[C@@H]2CN(C1)Cc1c([nH]c3ccccc13)[C@@](C(=O)OC)(c1cc3c(cc1OC)N(C=O)[C@H]1[C@@](O)(C(=O)OC)[C@H](OC(C)=O)[C@]4(CC)[C@@H]5C[C@@H]5CN5CC[C@]31[C@@H]54)C2,25.2%
2,O=C(NCCNc1nccc(-c2c(-c3cccc(O)c3)nc3sccn23)n1)c1cc(N2CCOCC2)cc(C(F)(F)F)c1,94.8%
3,COC[C@H](C)n1c(C2CCOCC2)nc2cnc3cc(-c4c(C)noc4C)c(OC)cc3c21,54.5%
4,COc1cc2c(cc1OC)C(Sc1ccc(Cl)cc1)c1c(nc(N)c(C#N)c1N)O2 (stereo not given),-23.6% (active)
5,O=C(CC(c1ccccc1)N1CCOCC1)c1ccccc1 (stereo not given),73.4%
6,COc1cc(Cl)cc(-c2nn(-c3cccc(NC(=O)Nc4ccc(Cl)c(C(F)(F)F)c4)c3)cc2-c2ccncc2)c1,-14.4% (active)
7,C=C1c2c(C)nn(-c3ccc(C#CCOC4OC(CO)C(O)C(O)C4O)cc3)c2N(C)C23C[C@H]1C1(C)c4c(C)nn(-c5ccc(C#CCOC6OC(CO)C(O)C(O)C6O)cc5)c4N(C)C(C)(C[C@H]12)C3 (stereo not given in full),-16.4% (active)
8,N#Cc1c(N)nnn1Cc1cc(=O)oc2ccc(O)cc12,101%
9,CCOc1ccc2cc(-c3nn(CC4CCNCC4)c4ncnc(N)c34)ccc2c1,93.3% and 40.5%
10,O=C(CC(=O)c1ccccc1F)Nc1ccc([N+](=O)[O-])cc1,90.9%
11,O=C1CSC(c2ccccc2O)N1c1nnc(Cn2cnnc2)o1 (stereo not given),96.2%
12,O=C(CSc1nnc(-c2ccccc2)o1)Nc1ccc(C(=O)/C=C/c2ccccc2)cc1,58.3%
13,COc1cccc(NC(=O)c2c(-c3ccccc3)c(-c3ccccc3)n[nH]c2=O)c1,92.4%
14,CCn1c2ccc(O)cc2c2c(C)c3c[n+](C)ccc3c(C)c21,-31.2% (active)
15,CCN(CC)c1ccc(/C=C2/NC(=O)NC2=O)cc1,37.8%
16,N#CC(C#N)N=Nc1cc(Cl)ccc1Cl,120%
17,Cc1cccc([N+](=O)[O-])c1I,104%
18,Oc1ccc(Nc2ncnc3c2sc2ncccc23)cc1,21.3%
19,CSc1oc(C)nc1[P+](c1ccccc1)(c1ccccc1)c1ccccc1,-4.41% (active)
20,O=[N+]([O-])c1cccc(-c2nc3sccn3c2-c2ccnc(NCCCNS(=O)(=O)c3ccc(Cl)cc3)n2)c1,13.1%

row,Structure (SMILES),growth
1,COc1cc(-c2nc3nc4sc(C)c(C)c4c(=O)n3[nH]2)cc(OC)c1OC,75.5%
2,COc1ccc(C2CC(n3nnnc3-c3ccccc3)=NN2)cc1 (stereo not given),64.5%
3,Cc1ncn(-c2ccc(/C=N/Nc3ccnc4cc(Cl)ccc34)cc2)c1C,-21.4% (active)
4,Oc1ccc(CSc2nnc(-c3ccncc3)o2)c2cccnc12,11.9%
5,O=C(CCc1nnc2sc(-c3ccc(Cl)cc3Cl)nn12)c1nc2ncccc2[nH]1,-66% (active)
6,COc1cc(/C=N\NC(=O)c2ccc3nc(-c4ccc(Br)cc4)[nH]c3c2)cc(OC)c1OC,37.2%
7,CCCCCCCCCCCCCCCCOc1ccccc1NC(=O)CC(C)=O,111%
8,O=C(Nc1ccc(C23CC4CC(CC(c5ccccc5)(C4)C2)C3)cc1)c1cccs1,38.6%
9,N=C(N)N=Nc1ccc(O)cc1,88% [100 µM]
10,CCOC(=O)CNS(=O)(=O)CC(=O)c1ccccc1,54.1%
11,O=C1Nc2ccccc2/C1=C\c1nc(-c2ccccc2)n2ccccc12,-1.63% (active)
12,CCN1CCN(CC(=O)Nc2ccc(-c3cn4c(n3)sc3cc(Oc5ccnc(C(=O)NC)c5)ccc34)cc2)CC1,74.4%
13,O=C1Nc2cc(-c3ccncc3)ccc2/C1=C/c1ccc[nH]1,-15.9% (active)
14,Nc1c2ccccc2nc2ccccc12 (tested in a mixture with another compound),-18.6% (active)
15,COC(=O)[C@]1(CCSC)N[C@H](c2cn(-c3ccccc3)nc2C)[C@@H]2C(=O)N(c3ccccc3)C(=O)[C@@H]21,108%
16,COc1ccc(C(=O)c2cc(OC)c(OC)c(OC)c2)cc1/C=C/C(=O)c1cc(OC)c(OC)c(OC)c1,73%
17,COc1ccc(/C=c2\sc3n(c2=O)C(c2cc(OC)c(OC)c(OC)c2)C=C(c2ccc(OC)c(OC)c2)N=3)cc1OC (stereo not given),105%
18,CS(=O)(=O)c1ccc(-c2nn(-c3ccccc3)cc2/C=C/C(=O)c2ccc(Br)cc2)cc1,91.4%
19,O=C(CC1(O)C(=O)Nc2c(Cl)ccc(Cl)c21)c1ccc(Cl)cc1Cl (stereo not given),103%
20,Nc1cccc(S(=O)(=O)c2cccc(N)c2)c1,119%
